Compound activity (PubChem)
The list is not random: actives were taken first. Their share in the collection is about 3.3%.
NCF1 inh: blocks human p47phox regulatory protein of NADPH oxidases; P14598; p47phox/p22phox peptide binding, fluorescence polarization, 2 h; inhibition, % at 24.7 µM; 220,000 compounds, 0.53% hits
Mcl1 Noxa PPI: Mcl-1/Noxa interaction inhibition | inhibition, % at 21.7 µM | Q07820 | 220,000 compounds, 1.5% hits | TR-FRET Mcl-1/Noxa peptide binding, 2 h;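 active = compounds that cut the protein-peptide binding signal by more than 50% relative to plate controls in a single-dose test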;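 note: His-tagged Mcl-1 with rhodamine Noxa BH3 peptide and terbium anti-His antibody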
Target sequence (Q07820 whole entry, looked up): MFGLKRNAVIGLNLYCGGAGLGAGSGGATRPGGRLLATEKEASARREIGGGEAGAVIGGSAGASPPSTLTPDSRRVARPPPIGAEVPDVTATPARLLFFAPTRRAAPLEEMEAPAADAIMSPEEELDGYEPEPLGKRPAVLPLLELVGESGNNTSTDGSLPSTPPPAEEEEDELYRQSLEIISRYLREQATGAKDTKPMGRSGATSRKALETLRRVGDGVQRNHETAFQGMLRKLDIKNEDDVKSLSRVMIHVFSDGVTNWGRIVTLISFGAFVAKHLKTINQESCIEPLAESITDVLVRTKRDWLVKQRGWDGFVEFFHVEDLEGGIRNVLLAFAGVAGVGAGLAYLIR
Mcl1-Bid inh: disrupts binding of human Mcl-1 to Bid peptide. Q07820. TR-FRET Mcl-1/Bid-Dy647 peptide binding, 1536-well. inhibition, % at 21.7 µM. 220,000 compounds, 0.97% hits;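 active = compounds that cut the binding signal by more than half at the single screening dose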;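 note: His-tagged Mcl-1 with europium anti-His antibody binding Bid BH3 peptide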
Bim-Mcl-1: inhibitors of Bim-Mcl-1 interaction, human. 190,000 compounds, 0.1% hits. Bead-based flow cytometry, Bim peptide-Mcl-1 binding. AID 1009. inhibition, % at 10 µM; in the data active = inhibition above about 40%
eIF4E 4G PPI: blocks eIF4E binding to eIF4G; P63073+Q04637; TR-FRET eIF4E-eIF4GI(517-606) binding, 2 h; inhibition, % at 21.7 µM; 220,000 compounds, 0.37% hits
14-3-3 Bad inh: disrupts binding of bovine 14-3-3 zeta to phospho-Bad peptide | TR-FRET 14-3-3zeta/Dy647-pBad peptide displacement, 1 h | inhibition, % at 21.7 µM | 220,000 compounds, 0.71% hits | AID 781;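 active = inhibition above about 70%, limit read from the data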
Of the large screens only hits and unclear results are named; the others gave an inactive call; [ ] = another dose, or the depositor's remark.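 Rule for the calls, unless noted: active = inhibition above about 30% (limit read from the data); inactive = the rest.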

CCCCNc1n[n+](C)c(-c2cccc(C)c2)s1	none (no result: Bim-Mcl-1)
CCOC(=O)C1CCCN(c2c(N3CCN(c4cccc(Cl)c4)CC3)c(=O)c2=O)C1 (centres undefined)	Mcl1-Bid inh 86
CCCC(c1nnnn1Cc1cccs1)N1CCN(C2CCCC2)CC1 (centres undefined)	none
C=CCSc1nc2c(c(=O)[nH]c(=O)n2C)n1C/C=C(/C)Cl	Mcl1 Noxa PPI 58
COc1ccc(Br)cc1CNC(=O)Nc1cccs1	NCF1 inh 98
CC(C)N(Cc1nc(-c2ccccc2)no1)C(=O)c1ccc([N+](=O)[O-])cc1	none
O=C(c1ccncc1)N1CCN(c2cccc(C(F)(F)F)c2)CC1	Mcl1 Noxa PPI 57
O=C(c1cccnc1)N1CCN(Cc2cccc(Br)c2)CC1	14-3-3 Bad inh 71
COc1ccc2[nH]c3c(=O)n(Cc4ccc(C(=O)N5CCCC5)cc4)c(=S)[nH]c3c2c1	Mcl1 Noxa PPI 77.8
CCOC(=O)c1c(NC(=O)CSc2ncnc3ccccc23)sc(C)c1C	Mcl1-Bid inh 59
COc1ccc(NC(=O)c2cc([N+](=O)[O-])ccc2O)cc1	none
Cc1ccc(N2C(=O)c3cccc4c(N)ccc(c34)C2=O)c2cccnc12	none (no result: Bim-Mcl-1)
O=c1oc2cc([N+](=O)[O-])ccc2nc1/C=C(O)/C=C/c1ccccc1	Mcl1 Noxa PPI 72.2 (no result: Bim-Mcl-1)
Cc1ccc(N2CC(C)Cn3c2nc2c3c(=O)n(CC(=O)OCc3ccccc3)c(=O)n2C)cc1C (centres undefined)	none
O=C(CCNS(=O)(=O)c1cccs1)N1CCCCCC1	eIF4E 4G PPI 38
Cc1cc(C)c(S(=O)(=O)ON2C(=O)c3ccccc3C2=O)cc1C	Mcl1 Noxa PPI 72
CC1CN(c2ccc(Oc3ccccc3)cc2)c2nc3c(c(=O)n(CC(N)=O)c(=O)n3C)n2C1 (centres undefined)	eIF4E 4G PPI 95.4 (no result: Bim-Mcl-1)
CCN(CC)C(=O)COC(=O)c1cc(-c2ccc(OC)cc2)nc2ccccc12	Mcl1-Bid inh 97
O=C(/C=C/c1cccc(Br)c1)N1CCN(c2cccc(C(F)(F)F)c2)CC1	none
Cc1ccc(NC(=O)C2C(C(=O)O)C3C=CC2C32CC2)cc1 (centres undefined)	none
COc1ccc(CC(=O)NCCC(C)C)cc1S(=O)(=O)N1CCOCC1	none
CCOC(=O)C1(Cc2cccc(F)c2)CCN(C(=O)Cn2cnnn2)CC1	none (no result: Bim-Mcl-1)
O=S1(=O)N=C(Nc2ccc(N3CCOCC3)cc2)c2ccccc21	none
O=C1C2C3C=CC(CC3)C2C(=O)N1/N=C/c1ccc(O)c(O)c1 (centres undefined)	none
CCOC(=O)c1c(NC(=O)c2c(C(=O)O)cccc2[N+](=O)[O-])sc(C)c1C	none
COc1ccc(NC(=O)CN(C)C(C)C(=O)N2CCCCC2)cc1 (centres undefined)	Mcl1-Bid inh 56.3
C(#Cc1ccccc1)C[N+]1(CC#Cc2ccccc2)CCCC1	none
Cc1cc(=O)n2[nH]c(N)c(N=Nc3ccccc3)c2n1	none
CC1CN(S(=O)(=O)c2cccc(C(=O)OC/C(O)=C(\C#N)c3nc4ccccc4[nH]3)c2)CC(C)O1 (centres undefined)	none
Cc1cc(C)n2c(SC/C(O)=C(\C#N)c3nc4ccccc4[nH]3)nnc2n1	Mcl1 Noxa PPI 86
Cc1oc2c(O)c(O)ccc2c(=O)c1-c1ccccc1	Mcl1 Noxa PPI 71 (no result: Bim-Mcl-1)
COc1cccc(OC)c1OCCCCn1cnc2ccccc2c1=O	Mcl1-Bid inh 51.1
COc1cc(/C=N/O)ccc1Oc1ccc([N+](=O)[O-])cc1[N+](=O)[O-]	none
Cc1ccccc1-n1c(SC/C(O)=C(\C#N)c2nc3ccccc3[nH]2)nnc1-c1ccncc1	none
CC(C)c1onc(C(=O)N(C)C2CCCCC2)c1[N+](=O)[O-]	none (no result: NCF1 inh)
CN(c1ccccc1)S(=O)(=O)c1cccc(Cl)c1Cl	none (no result: Bim-Mcl-1)
C=C1SC(Nc2c(C)cc(C)cc2C)=NC12CCCCC2	none (no result: Bim-Mcl-1)
CC(C)c1ccc(C(=O)Nc2ccc(N3CCOCC3)cc2)cc1	none
CSc1nc(Cl)c(Cc2ccc(OCC(C)C)cc2)c(N2CCOCC2)n1	none
CCOC(=O)c1cc(C(=O)NC(C)c2ccccc2)c(C)[nH]c1=O (centres undefined)	none
O=C(CO/N=C/c1ccccc1O)N1CCc2ccccc21	none
COc1ccc(C(=O)N2CCN(C3CCN(Cc4ccccc4)CC3)CC2)cc1OC	Mcl1-Bid inh 58
